Rab9 promoter act – activators of Rab9 promoter; 320,000 tested, 2.8% active; Huh7 Rab9 promoter-luciferase reporter, luminescence, 24 h; Potency, µM (titrated, usually from 9.22 µM), for inactives: at the top dose activation, negative = inhibition, hits mostly activators; further: % of control where 0% means no effect; nearly all actives have a fitted effect of over 60% in size
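Stable Rab9-luc Huh7, 1500 cells/well, 2 h settle; cmpd in DMSO, 24 h, 37 °C/5% CO2; luciferase reagent 10 min RT; luminescence.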
Luc counter – Kinase-Glo luciferase inhibition (counter-screen); Q27757; 200,000 tested, 0.28% active; Potency, µM (highest dose often 38.3 µM), inactives show top-dose activity change, negative = inhibition, usual class: inhibitors; Kinase-Glo luciferase, ATP luminescence, 8 min; further: on the % scale 0 is the no-effect control and ±100 the full control effect; nearly all actives have a fitted effect of over 60% in size
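Recombinant Kinase-Glo luciferase, 10 uM ATP (linear range), luciferin; imidazole pH 7.2 / KCl / MgCl2 / Tween / BSA buffer; 8 min RT; luminescence.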
FLuc counter – counter-screen for miR-21 project: firefly luciferase inhibitors or activators; P08659; purified FLuc, Km substrates, luminescence inhibition; Potency, µM (series often up to 57.5 µM), inactives show top-dose activity change, negative = inhibition, actives largely listed as inhibitors; 360,000 tested, 6.9% active;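 further: plate controls were vehicle for no effect and reference inhibitor for full effect; nearly all actives have a fitted effect of over 55% in size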
Target sequence (P08659 whole entry, looked up): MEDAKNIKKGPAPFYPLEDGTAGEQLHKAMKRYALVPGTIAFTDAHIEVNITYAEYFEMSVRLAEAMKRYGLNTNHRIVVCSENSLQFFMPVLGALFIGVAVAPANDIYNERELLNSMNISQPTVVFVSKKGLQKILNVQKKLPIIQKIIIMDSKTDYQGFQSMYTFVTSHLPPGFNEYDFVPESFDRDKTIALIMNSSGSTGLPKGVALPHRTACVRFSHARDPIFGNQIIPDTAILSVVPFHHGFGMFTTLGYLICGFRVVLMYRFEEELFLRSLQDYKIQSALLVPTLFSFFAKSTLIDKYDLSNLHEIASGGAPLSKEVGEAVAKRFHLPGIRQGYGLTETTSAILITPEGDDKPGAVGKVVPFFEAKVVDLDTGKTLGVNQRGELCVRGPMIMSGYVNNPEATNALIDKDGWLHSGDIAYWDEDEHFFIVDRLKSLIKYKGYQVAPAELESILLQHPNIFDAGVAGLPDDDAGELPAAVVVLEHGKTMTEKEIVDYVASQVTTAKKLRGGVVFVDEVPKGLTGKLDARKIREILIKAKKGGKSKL
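Biochemical qHTS of compounds, final roughly 60 µM downward over six points, against 10 nM purified firefly luciferase using Km concentrations of substrates (10 uM D-luciferin, 10 uM ATP) in Tris acetate pH 7.5 buffer; luminescence output.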
SMN2 splice enh – increases expression of the SMN2 splice variant; HEK293 SMN2-luciferase splicing reporter, luminescence, 30-36 h; Potency, µM (doses to about 46.1 µM), for the others: at the highest dose activity change, positive = activation, most hits filed as activators; 210,000 tested, 2.8% active; further: % of control where 0% means no effect; nearly all actives have a fitted effect of over 55% in size
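qHTS luciferase splicing reporter: luminescence rises when SMN2 exon 7 is included in transfected HEK293 cells. Compound exposure lasted 30-36 h at 37C, with 4.5 mM final sodium butyrate as control, followed by a ONE-Glo read.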
NPC1 promoter act – activates the NPC1 promoter; Huh7 NPC1 promoter luciferase reporter, 24 h; Potency, µM (series often up to 9.22 µM), for inactives: at the highest dose activation, hits mostly activators; 320,000 tested, 2.4% active; further: % of control where 0% means no effect; nearly all actives have a fitted effect of over 60% in size
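In 1536-well qHTS, Huh7 cells harboring an NPC1 promoter–luciferase construct received compound for 24 h; activation was quantified by luminescence following luciferase reagent addition.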
The depositor's hits bear a star; u = inconclusive; x = no result given; [ ] = another dose, or the depositor's remark. A selection: hits, their analogues and other compounds. The true share with any hit is near 7.3%. The call rests on the fitted dose curve; in most records, active means well fitted curve in the direction sought with a large enough effect; inconclusive means small, poorly fitted or top-dose-only effect, or another doubt; inactive means no such curve, though single readings can be large; an effect the other way counts as inactive or inconclusive. Potency means the concentration at half of the fitted maximal effect.

SMILES	Rab9 promoter act	Luc counter	FLuc counter	SMN2 splice enh	NPC1 promoter act
O=C(N/N=C/c1ccc(OC(=O)c2ccccc2Cl)cc1)c1cc(O)cc(O)c1	4%	x	u	x	-4%
Cc1ccc(-c2noc(CNc3ccccc3)n2)cc1	23%	0%	19µM*	u	19%
Cn1cccc1/C=C1\CCc2ccccc2C1=O	0.13µM*	10µM*	1.5µM*	1µM*	0.35µM*
O=C(O)c1ccccc1NC(=O)N1c2ccccc2Sc2ccccc21	x	x	u	-6%	x
O=C(COC(=O)c1ccccn1)c1cccc(Br)c1	-5%	x	19µM*	x	u
CN(C)CCCCl	x	x	x	0%	x
Cc1c(C(=O)Nc2ccc(S(=O)(=O)Nc3ncccn3)cc2)oc2ccc(Cl)cc12	-7%	x	-16%	x	-3%
COc1ccc(OCC(=O)N/N=C(\C)c2cc3ccccc3o2)cc1	15%	-9%	1.5µM*	27%	17%
Cc1noc(-c2ccc(-c3noc(-c4cccc(F)c4)n3)cc2)n1	x	x	1%	x	x
Cc1n[nH]c(=O)[nH]c1=O	x	2%[17.1 µM]	x	5%[20.6 µM]	x
O=C(O)c1ccc(Nc2cnc3ccccc3n2)cc1	2.8µM*	-15%	13µM*	229%	u
CC(C)(C)c1ccc(C(=O)Nc2cc(-c3nc4ccccc4o3)ccc2Cl)cc1	x	x	0%	-4%	x
COc1ccc(C(=O)Nc2ccccc2C(N)=O)cc1	2µM*	u	-22%[2.3 µM]	32µM*	3.2µM*
CCc1ccc(C(=O)COC(=O)c2cccc(N3C(=O)c4c(C)nc5ccccc5c4C3=O)c2)cc1	26%	0%	1.7µM*	-18%	u
Cc1cc(C)cc(NC(=O)Cn2c(=O)n(Cc3ccco3)c(=O)c3oc4ccccc4c32)c1	x	x	-1%	x	x
CCN(CC)c1cccc(O)c1	x	x	x	3%	x
COCC(=O)N(C)c1nnc(-c2ccccn2)s1	9%	-16%	u	20µM*	10%
COc1ccccc1OCc1nc(-c2cccc([N+](=O)[O-])c2)no1	3%	0%	-19%	-3%	3%
COC(=O)c1ccc(NC(=O)Cc2coc3cc(C)ccc23)cc1	x	x	2%	u	x
N#Cc1c(NC(=O)c2ccc(Cn3cc(Br)cn3)o2)sc2c1CCCCC2	-1%	5%	11µM*	u	21%
Cc1ccc(-c2cc(N)nc(-c3ccccc3)c2)cc1	21%	x	13µM*	x	24%
COc1ccc(N(C)C(=O)c2cn(C3CCCCC3)c(=O)c3c2c2ccccc2n3C)cc1	x	x	-1%	-20%	x
CCc1noc2nc(C)n(CC(=O)O)c(=O)c12	x	x	-2%	-11%	x
O=C(Nc1ncccc1O)c1ccc(Oc2ccccc2)cc1	2.8µM*	x	6.7µM*	x	1.8µM*
CCOC(=O)c1c(C)oc2nc(C)nc(NCc3cccc(Cl)c3)c12	x	x	6%	x	x
SMILES	Rab9 promoter act	Luc counter	FLuc counter	SMN2 splice enh	NPC1 promoter act
CCc1nnc(NS(=O)(=O)c2ccc(N/C=C/C(=O)c3ccc(C)cc3)cc2)s1	-6%	-1%	24µM*	u	0%
CC(C)(C)c1ccc(NC(=O)C(=O)C2C(=O)Nc3ccccc32)cc1 (configuration not stated)	21%	0%	12µM*	2%	15%
CCS(=O)(=O)c1nn2c(N)c(/C=C3/C=CC(=O)C(OC)=C3)c(=O)nc2s1	-4%	1%	u	-15%[1.84 µM]	6%
Cc1c(CCC(=O)O)c(=O)oc2cc3occ(-c4ccc(Br)cc4)c3cc12	-5%	x	17µM*	x	-6%
O=C1CCC/C1=C\c1ccccc1	1%	1%	-14%	-4%	0%
NC(=O)c1c(NC(=O)c2ccccc2)sc2c1CCC2	3.2µM*	x	4.8µM*	x	2µM*
Cc1ccc(OCCSc2nnc(NC(=O)c3ccco3)s2)cc1	-1%	2%	3%	4%	-1%
COc1ccc(CCNC(=O)c2ccc(-n3c(C)cc4c3CCC(C)C4)cc2)cc1OC (configuration not stated)	x	x	-7%	x	x
Cc1nc2nc(SCC(=O)NC3CCC(C)CC3)nn2c(C)c1Cc1ccccc1 (configuration not stated)	x	x	-12%	x	x
CCOC(=O)N1CCN(C(=O)c2cc(COc3ccc(OC)cc3Cl)on2)CC1	u	x	u	x	28%
CSc1nsc(NC(=O)OCc2ccc(Cl)cc2)n1	0%	x	24µM*	x	2%
COc1ccc(S(=O)(=O)N2CCCCCC2)cc1C(=O)N1CCCCC1	-1%	x	17µM*	x	-6%
COc1ccccc1-c1noc(-c2ccccc2C(=O)Nc2cccnc2)n1	-3%	-16%	15µM*	24%	-4%
CCc1cccc2c(C(=O)COC(=O)c3cnc(C)cn3)c[nH]c12	-5%	x	-3%	x	-1%
CCOC(=O)Cn1nc(/C=C/c2ccc(C)cc2)ccc1=O	1%	2%	u	0%	4%
c1ccc2c(COn3nnc4ccccc43)cccc2c1	2.5µM*	3%	11µM*	x	u
O=C(Nc1ccc(Cl)cc1)c1ccc2ncsc2c1	3.5µM*	x	12µM*	x	2.8µM*
N#Cc1ccccc1CSc1nc(N)cc(N)n1	10%	x	-12%	x	1%
CCc1ccc(NC(=O)c2cccc(NC3=NC4CS(=O)(=O)CC4S3)c2)cc1 (configuration not stated)	8%	x	13µM*	x	0%
COC(=O)c1[nH]c2c(c1C)C(=O)CCC2	3%	-3%	-4%	11%	-1%
O=C(Nc1ccc2c(c1)OCCO2)c1ccc(Cl)c(Cl)c1	1.4µM*	x	4.8µM*	x	1.6µM*
CCc1cccc(NC(=O)NC2CCCCC2)c1	18%	-4%	-14%	u	16%
O=C(CNC(=O)c1ccccc1F)OCc1csc(-c2ccccc2)n1	20%	-3%	u	3%	6%
O=C(COc1ccccc1)Nc1ccccc1C(=O)OCc1cc(=O)n2nc(C3CC3)sc2n1	x	x	21µM*	x	x
CC(C)C[C@@H](CSc1ccc(Br)cc1)N1CCN(CC(C)C)CCC1=O	20%	x	15µM*	x	u
COc1ccc(C(=O)NCCc2c[nH]c3ccccc23)cc1	1.6µM*	x	9.5µM*	x	2.8µM*
O=C(N1CCCCC1)C1(c2ccccc2)CCOCC1	-4%	3%	6%	11%	5%
CCN(CC)S(=O)(=O)c1ccc2c(c1)N(CC(=O)NCc1ccccc1)C(=O)C1CCCCN21 (configuration not stated)	x	x	5%	x	x
c1ccc(-c2cc3nccc(-c4ccccn4)n3n2)cc1	2.2µM*	x	9.5µM*	x	2.5µM*
CCOC(=O)c1c(-c2ccccc2)csc1NC(=O)c1nn(CC)cc1Br	-4%	2%	3%	-13%	-7%

Screens from PubChem BioAssay.
